The source of these data is PubChem BioAssay AID492956 (The Scripps Research Institute Molecular Screening Center, 2010).

SMILES strings stand for the structures. The campaign covered roughly 340,000 compounds. About 3,300 (0.97%) were called active. What follows is part of a selection rich in actives, with near analogues and random picks from the rest. Values without a mark were called inactive.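 The calls were made as follows: active = inhibition above the mean over all tested compounds plus 3 SD (cut at about 30% in these data); inactive = the rest.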

The experiment concerns the target Platelet-activating factor acetylhydrolase 2, cytoplasmic (Homo sapiens) (UniProt Q99487). Put plainly: inhibition of cytoplasmic PAF acetylhydrolase 2 – biochemical, fluorescence polarization, human, primary screen (AID 492956).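 Also: inhibitors block probe labeling of enzyme so polarization drops; 0% = enzyme with DMSO and 100% = wells lacking PAFAH2 protein.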 To be noted: recombinant PAFAH2, FP-rhodamine activity probe, at 3.39 µM, active compounds read high.
`CCc1nnc(SCc2cccc(F)c2)nc1CC`: the inhibition was 0.34%.
With `CCOc1ccc(NC(=O)COc2ccc(C(=O)NC3CCCc4ccccc43)cc2OC)cc1` (stereo not drawn) the figure was -2.16%.
Turning to `O=C(NC(=O)c1ccccc1N1CCCCC1)Nc1ccc(Br)cc1`, the inhibition was -2.91%.
To `CCc1ccc(C(=O)OCC(=O)Nc2cccc(S(=O)(=O)NC3=NCCCCC3)c2)cc1` belongs 52.3% (active).
With `O=C(COC(=O)c1ccc2c(c1)OCCO2)NCc1ccccc1`, the inhibition was 51.5% (active).
Take `C[C@H]1CCC(=O)N([C@H](CSc2ccccc2)Cc2ccccc2)CC1`: the inhibition was 4.65%.
For `CCC(C)N1C(=S)SC(C)(C)C1N(O)C(=O)NC1CCCCC1` (stereo not drawn), the inhibition was 0.18%.
With `CC1CCCCC1NC(=O)CO/N=C/c1ccc(OC(F)F)cc1` (stereo not drawn) the figure was 5.23%; with `COc1cc(OC)c2c(-c3cccc(-c4cccc(N)c4)c3)cc(=O)oc2c1`, 4.97%; with `Cc1cc(C(=O)COc2ccccc2Cl)c(C)n1C1CC1`, 0.58%.
For `C=CCOc1ccc(/C=C/C(=O)OC(C)C(=O)Nc2ccc(NC(C)=O)cc2)cc1` (stereo not drawn), the inhibition was -1.01%.
Consider `NS(=O)(=O)c1cccc(NC(=O)COC(=O)/C=C/c2ccco2)c1`, for which the inhibition was 26.1%.
As to `CCc1ccc2nc(Nc3ncc(C(C)=O)c(C)n3)nc(C)c2c1`, the inhibition is 7.02%.
To `O=C(COC(=O)c1ncc(Cl)c(Cl)c1Cl)NCc1cccs1` belongs -5.72%.
To `NC(=O)COc1ccccc1C(=O)NC12CC3CC(CC(C3)C1)C2` belongs 6.96%; to `O=c1c2c(nc3cc(-c4cccc(Cl)c4)[nH]n13)CCCC2`, 2.97%; to `C=C1c2cccc(OC)c2O[C@H](C(=O)OCC)[C@@H]1CCCCCC`, 2.29%.
Turning to `CCOC(=O)c1ccccc1OC(=O)Oc1ccccc1C(=O)OCC`, the inhibition is 2.01%.
With `NS(=O)(=O)c1ccc(NC(=O)COC(=O)c2c3c(nc4ccccc24)/C(=C\c2ccc4c(c2)OCO4)CCC3)cc1`, the inhibition is -39.4%.
As for `COc1ccc(NC(=O)CCCC(=O)c2ccccc2)cc1`, the inhibition was -4.3%.
On to `O=C(COC(=O)c1ccc(Cl)nc1)NCc1cccs1`, for which the inhibition is 5.5%.
For `O=C(OC1CCOC1=O)c1cccc(S(=O)(=O)Nc2ccc(F)cc2)c1` (stereo not drawn), the inhibition was 9.72%.
`CCOc1cccc(/C=N/N2C(=O)CSC2=S)c1O`: the inhibition was 21.4%.
To `Cc1ccc(-n2ncc3c(=O)n(-c4ccc(C)c(C)c4)c(-c4ccco4)nc32)cc1` belongs -1.39%; to `COc1ccc(CN2CC[C@H]3C=CC[C@@H](C(=O)N4CCOCC4)[C@H]3C2=O)cc1OC`, -0.91%; to `O=C(NNc1nc(N2CCCC2)nc(N2CCCC2)n1)c1ccccc1`, 8.18%.
To `O=C(CO/N=C/c1ccccc1OC(F)F)NC1CCCC1` belongs 4.52%.
`COc1ccc(/C=C/C(=O)OCC(=O)NCc2cccs2)cc1OC`: the inhibition is 49.4% (active).
As for `Cc1ccc(/C=C/C(=O)OCC(=O)NCc2ccc(Cl)cc2)o1`, the inhibition is 53% (active).
With `CCCN(CCC)C(=O)C1c2ccccc2Oc2ccccc21` the figure was 32.9% (active).
Take `CCN(CC)c1ccc(NC(=O)CCc2nnc3ccc(N4CCCCC4)nn23)c(C)c1`: the inhibition was 1.19%.
For `O=C(COC(=O)c1c(Cl)cccc1Cl)Nc1cccc(S(=O)(=O)NC2=NCCCCC2)c1`, the inhibition was 8.12%.
For `O=C(COC(=O)[C@H](Cc1ccccc1)NC(=O)c1cccs1)Nc1cc(F)ccc1F`, the inhibition was 4.42%.
As for `Cc1nnsc1C(=O)NCc1c(F)cccc1Cl`, the inhibition was 2.19%.
On to `C#CC(C)(C)NC(=O)c1cnc(-c2ccccc2)nc1-c1ccccc1`, for which the inhibition is -1.01%.
For the molecule `C=C1c2c(Cl)ccc(O)c2C(O)=C2C(=O)[C@]3(O)C(O)=C(C(N)=O)C(=O)[C@@H](N(C)C)[C@@H]3[C@@H](O)C12` (stereo partly drawn), the inhibition was 42% (active).
Regarding `Nc1ccc(C(=O)OCC(=O)NC2CCS(=O)(=O)C2)cc1[N+](=O)[O-]` (stereo not drawn), the inhibition was 0.87%.
Turning to `C/C=C/C(=O)OCc1csc(CC(=O)Nc2ccccc2C)n1`, the inhibition was 2.3%.
To `O=C(NCc1ccccc1Cl)c1csc2c1CCCCC2` belongs 3.83%.
Regarding `O=C(COC(=O)C1CCCCC1)Nc1ccc([N+](=O)[O-])cc1`, the inhibition is 59.7% (active).
Consider `COC(=O)c1cc(C(=O)OCC(=O)Nc2cc(C)on2)cc([N+](=O)[O-])c1`, for which the inhibition is -6.33%.
As for `CC(=O)Nc1ccc(NC(=O)COC(=O)C2CCC(C(C)(C)C)CC2)cc1` (stereo not drawn), the inhibition was 2.02%.
To `Oc1oc(-c2ccccc2Br)nc1/C=N/c1ccccn1` belongs 68% (active); to `CN1CCC(OC(=O)COc2ccc(Cl)cc2Cl)CC1`, -2.95%; to `COc1ccc(C(=O)Nc2cccc(/C=C(/CCC(=O)O)c3nc4ccccc4s3)c2)cc1`, -4.68%.
In the case of `NC(=O)CSC1=Nc2ccccc2C2=NC(CCC(=O)NCc3ccc(F)cc3)C(=O)N12` (stereo not drawn), the inhibition is 1.37%.
As for `COc1cccc(NC(=O)COC(=O)CCOc2ccccc2OC)c1`, the inhibition was 3.71%.
With `O=C(COC(=O)c1ccc(Cl)nc1)NCc1ccc2c(c1)OCO2`, the inhibition is 5.61%.
Consider `COc1ccc(N(Cc2cc3ccc(C)cc3[nH]c2=O)S(=O)(=O)c2ccccc2)cc1`, for which the inhibition is 1.35%.
In the case of `CN1C(=O)/C(=C/C=C2\SCCN2C)OC1=S`, the inhibition is -4.81%.
Take `Cc1ccc(NS(=O)(=O)c2cn(C)c(=O)n(C)c2=O)c(C)c1`: the inhibition is 1.4%.
On to `CC(=O)NS(=O)(=O)c1ccccc1`, for which the inhibition was -3.11%.
Regarding `CCn1ccnc1CNC(=O)CC1C(=O)NCCN1CCCc1ccccc1` (stereo not drawn), the inhibition was -0.69%.
As for `O=C(COC(=O)c1n[nH]c2ccccc12)NCc1ccccc1`, the inhibition is 35.5% (active).
To `O=C(COC(=O)c1cccc(Cl)c1)NC(=O)NCc1ccccc1` belongs 1.23%; to `COc1ccc(S(=O)(=O)N2CCOCC2)cc1NC(=O)COc1ccccc1`, 6.32%.
With `O=c1oc(-c2ccccc2NS(=O)(=O)c2ccc(Cl)cc2)nc2ccccc12`, the inhibition was 82.1% (active).
`S=c1nc2ccccc2c2nc(-c3cccnc3)[nH]n12`: the inhibition is 6.52%.
